In the supplement of paper PMC6555819 one finds PBM binding z-score data, which are given here for 40 sequences.

One assay relates to FXR:RXRa (NR concentration 270 nM, RXRa partner concentration 90 nM). The assay can be described thus: PBM binding z-score (relative to random genomic background probes); higher = stronger binding; sequences stand for … in GC…GCGATTGACAGCGTAGAATGAAGG
An outline of the steps:
(§1)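 Probes were double-stranded and carried 34-nt variable regions with direct-repeat seeds, single-nucleotide variants, half-site ablations and random human genomic background sequences, printed on custom Agilent 4×180K protein-binding microarrays. Arrays were incubated 1 h with ligand-free nuclear receptor dimers in PBS pH 7.4, 2% milk, 0.02% Triton X-100, 1 mM DTT, 0.2 mg/mL BSA and 0.4 mg/ml salmon testes DNA. Antibodies against each partner (one per run) detected binding, and scanned fluorescence was regression-normalized. Binding z-scores use the random background probes as reference.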
As to ACAGACAGGTGATGAAGGTAACTCCGGCTATCAT, the PBM binding z-score was 0.229.

Turning to GCGACTGGGGCAAAGCAGGTGACCATAAGGTTGG, the PBM binding z-score is -0.334.

For GCTATTAGTTGAAAGGGCAAACGAATGATTCTCG, the PBM binding z-score came out at 0.733.

In turn, AGAATGAGGTTATTAAGATCAGGCAATTGCGGTC showed a PBM binding z-score of 1.46.

On to ATCTCTAGGTAAAAGTTCCGTGAATCCCGAGGAT, for which the PBM binding z-score is 0.485.

Turning to GCTTGCAGATCAAGGTTAAGAAAGACTAAGCTAA, the PBM binding z-score was -0.109.

ACTAGCAGGCCAAGGGTCACTCCAGATTAGTCCG came in with a PBM binding z-score of 2.22.

In the case of ATCGGAAGGTCGAAGGTGAGTATACCCACCCGAA, the PBM binding z-score came out at 2.14.

Sequence CCGACTGGGGCAAAGGTTACCATCCTCAGTACGA registered a PBM binding z-score of 1.66.

Turning to CCTACTGGGCAAAGGTCATTGATCAGTCAAAGCA, the PBM binding z-score came out at 4.96.

On to ATCTCTAGGTAAAGATAGTACAGTGAATGCAAAT, for which the PBM binding z-score came to 0.368.

With CATACAGGGTCAGCTAGGCCAGAGCAGGGACGGC, the PBM binding z-score was 4.49.

Sequence ATCTATAGGTAAAAGTTCAGTGAATCCCGAGGAT returned a PBM binding z-score of 0.696.

For the sequence ATCGAAAGGTCGAGGTGAGTCTAGAGAAAGGGAA, the PBM binding z-score turned out to be 4.71.

As to TCTCGTAGATCAATAGAGGTTAAGAAAGTGCGCT, the PBM binding z-score was 0.399.

As to GCGACTGGGGCAAAGCAGGTTTCCATAAGGTTGG, the PBM binding z-score was -0.319.

The sequence ACATGTAGGTTATCGGGTCATTCAGTTTGCGCAT returned a PBM binding z-score of 3.45.

Take CCGAGTAGGTTACGGGGCATTCAGGCAACGGTGA: the PBM binding z-score is 0.382.

The sequence GTGCCAAGGTGAATAGGTCGTTGATGAGTAGGCG returned a PBM binding z-score of 0.631.

On to GATACAGGGCCAAGGCCAGAGTACGCGTATTGAT, for which the PBM binding z-score was -0.68.

Regarding CCTACTGGGCCATCAGGGCATTGATATCAACGTT, the PBM binding z-score is -0.583.

With ATCTCTAGGTAACCAAGTTAAGTGAATGCCGAAC, the PBM binding z-score is 0.211.

Take ACTAGCAGGCCATGGGTCACTCAAGATTAGTCCG: the PBM binding z-score worked out at 0.425.

As to CGTCAAAGTTCAAGGTAACGAAACAGAAAGCAGC, the PBM binding z-score is 6.35.

The sequence TTACCAAGGTGAAGGTTGTTGATCCCTCTGTAGA showed a PBM binding z-score of 0.965.

TCTAGTTGGTCACGGAGGTCTCACACGACGGGTA came in with a PBM binding z-score of 0.555.

As for CGTCCAAGGTCAGCAGGTCAGTGAAAGCGACGTG, the PBM binding z-score was found to be 5.62.

For CCTGCTATGTCAATGGTCAGCTAAAGCAGCTCGC, the PBM binding z-score is -0.419.

Sequence CCGACTGGGGCAAAGGTTACCATTCTCAGTACGA displayed a PBM binding z-score of 1.49.

CGTCCAAGGTCAGCGAGGTCAGTGAATGCCGAGT registered a PBM binding z-score of 6.31.

Sequence AGTCAAAGTTCACTAGCTAACGTAAGATTCAGCT yielded a PBM binding z-score of 4.87.

As for TCAATTAGTTGAAGGGCAACCGACGAGTCCGTTT, the PBM binding z-score was 0.718.

TCTCGGAGGACACGAAAGGTTAGAGCTCGACATC registered a PBM binding z-score of 1.18.

The sequence TGAATGAGGTTATAAGATCAGGGAGCGTTGCAAA returned a PBM binding z-score of 1.22.

With TCTGCTAGGTCAACGAAGGTCAGCTAATCTGCTA, the PBM binding z-score was determined as 4.67.

In the case of TCTTGTAGATCAACAGGAGGCTAAGAAAGATCGA, the PBM binding z-score was -0.113.

Sequence CTCGAAAGGTCGGGTGAGGTGAGTATACGGATAA gave a PBM binding z-score of 3.

For the sequence TAGCATAGGTCATTCAGGGGCCAGTATAGAAAGC, the PBM binding z-score turned out to be 6.82.

ATGCCAAGGTGATCGTGAGGTCGTTGATACTAAC had a PBM binding z-score of 1.44.

Turning to GAATATAGGTAATACAAGGTGAAAGTCCGATTGT, the PBM binding z-score is 1.61.

Another assay relates to LXRa:RXRa (NR concentration 270 nM, RXRa partner concentration 90 nM). The assay is described as above. Summed up:
as §1
As to ACAGACAGGTGATGAAGGTAACTCCGGCTATCAT, the PBM binding z-score turned out to be 0.181.

With GCGACTGGGGCAAAGCAGGTGACCATAAGGTTGG, the PBM binding z-score is -0.7.

GCTATTAGTTGAAAGGGCAAACGAATGATTCTCG came in with a PBM binding z-score of 0.93.

AGAATGAGGTTATTAAGATCAGGCAATTGCGGTC registered a PBM binding z-score of 1.36.

ATCTCTAGGTAAAAGTTCCGTGAATCCCGAGGAT: the PBM binding z-score was determined as 0.395.

GCTTGCAGATCAAGGTTAAGAAAGACTAAGCTAA: the PBM binding z-score stood at 0.424.

On to ACTAGCAGGCCAAGGGTCACTCCAGATTAGTCCG, for which the PBM binding z-score was determined as 2.79.

ATCGGAAGGTCGAAGGTGAGTATACCCACCCGAA showed a PBM binding z-score of 1.54.

Turning to CCGACTGGGGCAAAGGTTACCATCCTCAGTACGA, the PBM binding z-score turned out to be 1.25.

In turn, CCTACTGGGCAAAGGTCATTGATCAGTCAAAGCA displayed a PBM binding z-score of 5.6.

ATCTCTAGGTAAAGATAGTACAGTGAATGCAAAT came in with a PBM binding z-score of 1.08.

In turn, CATACAGGGTCAGCTAGGCCAGAGCAGGGACGGC came in with a PBM binding z-score of 3.07.

ATCTATAGGTAAAAGTTCAGTGAATCCCGAGGAT had a PBM binding z-score of 1.58.

Sequence ATCGAAAGGTCGAGGTGAGTCTAGAGAAAGGGAA came in with a PBM binding z-score of 3.71.

For TCTCGTAGATCAATAGAGGTTAAGAAAGTGCGCT, the PBM binding z-score turned out to be 3.34.

As for GCGACTGGGGCAAAGCAGGTTTCCATAAGGTTGG, the PBM binding z-score is -0.518.

For the sequence ACATGTAGGTTATCGGGTCATTCAGTTTGCGCAT, the PBM binding z-score was 3.33.

For CCGAGTAGGTTACGGGGCATTCAGGCAACGGTGA, the PBM binding z-score is 0.612.

In turn, GTGCCAAGGTGAATAGGTCGTTGATGAGTAGGCG came in with a PBM binding z-score of 0.487.

Regarding GATACAGGGCCAAGGCCAGAGTACGCGTATTGAT, the PBM binding z-score was -0.832.

Regarding CCTACTGGGCCATCAGGGCATTGATATCAACGTT, the PBM binding z-score was -0.856.

ATCTCTAGGTAACCAAGTTAAGTGAATGCCGAAC returned a PBM binding z-score of 0.255.

Consider ACTAGCAGGCCATGGGTCACTCAAGATTAGTCCG, for which the PBM binding z-score is 0.807.

CGTCAAAGTTCAAGGTAACGAAACAGAAAGCAGC had a PBM binding z-score of 5.77.

For the sequence TTACCAAGGTGAAGGTTGTTGATCCCTCTGTAGA, the PBM binding z-score stood at 0.801.

Sequence TCTAGTTGGTCACGGAGGTCTCACACGACGGGTA showed a PBM binding z-score of 0.613.

CGTCCAAGGTCAGCAGGTCAGTGAAAGCGACGTG: the PBM binding z-score came out at 4.

Consider CCTGCTATGTCAATGGTCAGCTAAAGCAGCTCGC, for which the PBM binding z-score is -0.17.

For CCGACTGGGGCAAAGGTTACCATTCTCAGTACGA, the PBM binding z-score worked out at 1.29.

Sequence CGTCCAAGGTCAGCGAGGTCAGTGAATGCCGAGT had a PBM binding z-score of 5.26.

AGTCAAAGTTCACTAGCTAACGTAAGATTCAGCT gave a PBM binding z-score of 4.82.

As for TCAATTAGTTGAAGGGCAACCGACGAGTCCGTTT, the PBM binding z-score is 0.5.

TCTCGGAGGACACGAAAGGTTAGAGCTCGACATC returned a PBM binding z-score of 0.89.

Sequence TGAATGAGGTTATAAGATCAGGGAGCGTTGCAAA showed a PBM binding z-score of 1.19.

For the sequence TCTGCTAGGTCAACGAAGGTCAGCTAATCTGCTA, the PBM binding z-score is 5.5.

As to TCTTGTAGATCAACAGGAGGCTAAGAAAGATCGA, the PBM binding z-score was -0.312.

Consider CTCGAAAGGTCGGGTGAGGTGAGTATACGGATAA, for which the PBM binding z-score was found to be 2.3.

In the case of TAGCATAGGTCATTCAGGGGCCAGTATAGAAAGC, the PBM binding z-score was 5.38.

As for ATGCCAAGGTGATCGTGAGGTCGTTGATACTAAC, the PBM binding z-score is 0.89.

Regarding GAATATAGGTAATACAAGGTGAAAGTCCGATTGT, the PBM binding z-score was 2.61.
